Results from PubChem BioAssay (NCATS).
Records with an inconclusive call do not appear. Entries that show only a call come without a potency. The source made the active and inactive calls. Unless noted, the call rests on the fitted dose curve; in most records, active means well fitted curve in the direction sought with a large enough effect; inconclusive means small, poorly fitted or top-dose-only effect, or another doubt; inactive means no such curve, though single readings can be large; an effect the other way counts as inactive or inconclusive.

Key:
[1] = Cellular Toxicity (caspase-3) Jurkat (AID 655);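 further: cells exposed to compound for 16 h at 37 °C before reading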
Procedure, shortened: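 Caspase 3/7 activation is scored as increased luminescence in Jurkat cells cultured with compound for 16 hours in complete medium. AC50 values come from Hill fits of qHTS concentration-response data normalized to DMSO and 100 uM tamoxifen controls.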

[2] = Cellular Toxicity (caspase-3) HUV-EC-C (AID 656)
Procedure, shortened: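 Read-out: luminescence proportional to caspase 3/7 activity, measured 20 min after adding Caspase-Glo 3/7 reagent. Cells (HUV-EC-C) had received compound for 16 hr at 37°C. Increases relative to DMSO and 100 uM tamoxifen gave concentration-response AC50 values.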

[3] = Cellular Toxicity (caspase-3) SHSY5Y (AID 657);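 further: cells exposed to compound for 16 hours at 37 °C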
Procedure, shortened: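 Cells plated and incubated 5 h at 37 °C, dosed over a concentration range, incubated 16 h, then given Caspase-Glo 3/7 reagent for 1 h at room temperature before luminescence reading. Staurosporine (10 uM) defined full stimulation.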

[4] = Cellular Toxicity (caspase-3) BJ (AID 658)
Procedure, shortened: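 qHTS, BJ fibroblasts, 1000 cells/well; 5 hr preincubation, 16 hr compound, 37 °C; Caspase-Glo 3/7 reagent, 1 hr RT; luminescence. DMSO = 0%, 10 uM staurosporine = 100%. Hill-equation AC50.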

[5] = Cellular Toxicity (caspase-3) MRC-5 (AID 659); settings: Potency: caspase-3 activation
Procedure, shortened: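 MRC-5 fibroblasts, 1500/well; 16 h cpd, 37 °C; Caspase-Glo 3/7, 1 h RT; lumi read. Norm: DMSO = 0%, 10 uM staurosporine = 100%. Hill-fit AC50 from qHTS conc-response.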

[6] = Cellular Toxicity (caspase-3) Mesangial (AID 660);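 further: cells exposed to compound for 16 h before the caspase read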
Procedure, shortened: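 Caspase 3/7 activation measured by Caspase-Glo 3/7 luminescence (20 min, room temperature) following 16 h exposure of mesangial cells (1000/well); AC50 from Hill-equation fit, normalized to DMSO and 100 uM tamoxifen.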

[7] = Cellular Toxicity (caspase-3) SK-N-SH (AID 661)
Procedure, shortened: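 Caspase 3/7 activation was read by luminogenic substrate cleavage after 16 hour treatment of SK-N-SH cells. Signal was scaled between DMSO and 10 uM staurosporine, and concentration-response data were fitted with the Hill equation for AC50.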

[8] = Cellular Toxicity (caspase-3) H-4-II-E (AID 663);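 further: cells exposed to compound for 16 hr before readout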
Procedure, shortened: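 H-4-II-E rat hepatoma, 1500 cells/well, 5 hr settle at 37 °C; compound 16 hr, 37 °C, complete medium; Caspase-Glo 3/7, 20 min RT; luminescence. DMSO = 0%, 100 uM tamoxifen = 100%; Hill-equation AC50.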

[9] = Cellular Toxicity (caspase-3) Hek293 (AID 664);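 further: cells exposed to compound for 16 h at 37 °C before readout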
Procedure, shortened: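 Concentration-response qHTS: caspase 3/7 activation measured by luminescent aminoluciferin substrate cleavage after 16 h compound exposure of Hek 293 cells. AC50 from Hill equation, with DMSO as basal and 100 uM tamoxifen as 100%.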

[10] = Cellular Toxicity (caspase-3) N2a (AID 665);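 further: compound exposure lasted 16 h at 37 °C before readout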
Procedure, shortened: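 Caspase-3/7 activation measured as luminescence from Caspase-Glo reagent (1 h, room temperature) after 16 h compound exposure of mouse N2a cells. AC50 values from Hill-equation concentration-response, scaled between DMSO and 10 uM staurosporine.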

[11] = Cellular Toxicity (caspase-3) NIH 3T3 (AID 666);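 further: caspase signal read after 16 h compound exposure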
Procedure, shortened: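 Caspase-Glo 3/7 luminescence reported caspase activation in 1000 NIH 3T3 cells/well after 16 h compound exposure at 37 C. DMSO set basal and 100 uM tamoxifen set 100% stimulation; concentration-response modeled with the Hill equation for AC50.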

[12] = target: Cytochrome P450 3A4 (Homo sapiens) (UniProt P08684); assay: qHTS Assay for Inhibitors and Substrates of Cytochrome P450 3A4 (AID 884); further: series mostly up to about 57 µM; nearly all actives have a fitted effect of over 50% in size
Chain of Cytochrome P450 3A4 (Homo sapiens) (P08684 whole entry, looked up): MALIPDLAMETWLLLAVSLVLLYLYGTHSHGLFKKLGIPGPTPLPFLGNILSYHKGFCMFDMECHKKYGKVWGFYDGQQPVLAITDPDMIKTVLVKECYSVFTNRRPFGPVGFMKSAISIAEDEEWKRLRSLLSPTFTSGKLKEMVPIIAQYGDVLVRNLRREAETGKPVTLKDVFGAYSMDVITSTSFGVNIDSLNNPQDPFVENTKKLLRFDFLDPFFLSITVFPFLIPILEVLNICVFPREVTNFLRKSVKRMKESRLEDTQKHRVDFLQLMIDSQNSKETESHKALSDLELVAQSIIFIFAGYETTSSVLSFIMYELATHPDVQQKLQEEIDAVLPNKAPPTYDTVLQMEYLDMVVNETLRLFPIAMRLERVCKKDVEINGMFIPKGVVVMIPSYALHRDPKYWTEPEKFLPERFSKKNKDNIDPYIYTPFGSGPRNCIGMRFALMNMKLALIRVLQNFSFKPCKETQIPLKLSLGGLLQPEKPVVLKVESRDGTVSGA
Procedure, shortened: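 Luminescent readout of luciferin produced by CYP3A4 (20 nM) dealkylation of Luciferin-PPXE, 25 uM (its KM). NADPH-driven reaction ran 60 min at RT after 10 min compound preincubation; data scaled to 57 uM ketoconazole as 100% inhibition.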

[13] = target: Cytochrome P450 2C19 (Homo sapiens) (UniProt P33261); assay: qHTS Assay for Inhibitors and Substrates of Cytochrome P450 2C19 (AID 899); further: nearly all actives have a fitted effect of over 60% in size; further: potency means the concentration at half of the fitted maximal effect
Chain of Cytochrome P450 2C19 (Homo sapiens) (P33261 whole entry, looked up): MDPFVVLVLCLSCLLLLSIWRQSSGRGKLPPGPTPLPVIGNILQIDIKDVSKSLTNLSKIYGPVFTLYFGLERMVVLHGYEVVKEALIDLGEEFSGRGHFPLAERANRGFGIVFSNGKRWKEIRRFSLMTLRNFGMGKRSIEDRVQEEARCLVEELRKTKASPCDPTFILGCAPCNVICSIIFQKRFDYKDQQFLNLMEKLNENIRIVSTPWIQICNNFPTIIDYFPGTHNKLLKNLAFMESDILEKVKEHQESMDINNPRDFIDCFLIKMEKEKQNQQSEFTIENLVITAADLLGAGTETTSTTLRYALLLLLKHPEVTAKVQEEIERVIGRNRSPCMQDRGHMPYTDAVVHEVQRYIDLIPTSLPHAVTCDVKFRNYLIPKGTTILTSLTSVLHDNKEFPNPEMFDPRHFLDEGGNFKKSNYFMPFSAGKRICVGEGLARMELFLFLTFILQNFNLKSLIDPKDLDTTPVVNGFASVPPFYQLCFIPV
Procedure, shortened: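 5 nM human CYP2C19 with 10uM Luciferin-H EGE (at KM) in 50mM KPO4, compound preincubated 10 min at 37C, then NADPH regeneration for 60 min at 37C. Luciferin read by luminescence after detection reagent; normalized to 57uM ketoconazole as full inhibition.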

[14] = target: Guanine nucleotide-binding protein G(i) subunit alpha-1 (Homo sapiens) (UniProt P63096); assay: qHTS Assay for Inhibitors of RGS12 GoLoco Motif Activity (Green Fluorophore) (AID 879);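 further: negative values mean loss of peptide binding seen as reduced polarization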
Chain of Guanine nucleotide-binding protein G(i) subunit alpha-1 (Homo sapiens) (P63096 whole entry, looked up): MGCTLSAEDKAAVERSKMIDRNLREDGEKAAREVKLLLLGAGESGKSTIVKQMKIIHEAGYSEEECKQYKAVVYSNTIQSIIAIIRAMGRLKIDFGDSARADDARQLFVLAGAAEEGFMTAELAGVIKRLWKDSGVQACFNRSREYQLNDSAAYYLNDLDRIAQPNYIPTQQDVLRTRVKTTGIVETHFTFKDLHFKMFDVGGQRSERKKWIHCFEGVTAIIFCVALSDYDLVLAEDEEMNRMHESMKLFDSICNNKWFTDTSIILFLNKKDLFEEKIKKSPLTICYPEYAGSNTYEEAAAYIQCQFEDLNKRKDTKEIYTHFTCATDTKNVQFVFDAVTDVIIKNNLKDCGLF
Procedure, shortened: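 A drop in FITC polarization marked displacement of the FITC-tagged RGS12 GoLoco peptide (10 nM) from Gαi1 (50 nM). Compounds were incubated 10 min at room temperature in Tris pH 7.5 buffer containing 150 mM NaCl, 0.1 mM GDP and 0.05% NP40; unlabeled peptide titration served as control.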

[15] = target: Cytochrome P450 3A4 (Homo sapiens) (UniProt P08684); assay: qHTS Assay for Activators of Cytochrome P450 3A4 (AID 885); further: nearly all actives have a fitted effect of over 65% in size
Procedure, shortened: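 CYP3A4 activity: Luciferin-PPXE O-dealkylation, 25uM substrate, 200mM KPO4, RT throughout. Read-out is luciferase luminescence; higher values reflect activation.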

[16] = Confirmation and Secondary Assay for Modulators of Hemoglobin Beta Chain Splicing at IVS2 654 locus (AID 910);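 further: HeLa cells stably carrying EGFP split by mutant beta-globin IVS2-654 intron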
Procedure, shortened: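 HeLa cells stably expressing EGFP interrupted by β-globin IVS2-654 intron, seeded overnight in Opti-MEM/2% FCS, then treated 2 days at 37 °C. Restored splicing read as total peak GFP intensity per well by laser scanning cytometry (488 nm excitation, 500–520 nm emission); 500 nM antisense PNA as control.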

[17] = target: Cytochrome P450 2C9 (Homo sapiens) (UniProt P11712); assay: qHTS Assay for Inhibitors and Substrates of Cytochrome P450 2C9 (AID 883); further: nearly all actives have a fitted effect of over 60% in size
Chain of Cytochrome P450 2C9 (Homo sapiens) (P11712 whole entry, looked up): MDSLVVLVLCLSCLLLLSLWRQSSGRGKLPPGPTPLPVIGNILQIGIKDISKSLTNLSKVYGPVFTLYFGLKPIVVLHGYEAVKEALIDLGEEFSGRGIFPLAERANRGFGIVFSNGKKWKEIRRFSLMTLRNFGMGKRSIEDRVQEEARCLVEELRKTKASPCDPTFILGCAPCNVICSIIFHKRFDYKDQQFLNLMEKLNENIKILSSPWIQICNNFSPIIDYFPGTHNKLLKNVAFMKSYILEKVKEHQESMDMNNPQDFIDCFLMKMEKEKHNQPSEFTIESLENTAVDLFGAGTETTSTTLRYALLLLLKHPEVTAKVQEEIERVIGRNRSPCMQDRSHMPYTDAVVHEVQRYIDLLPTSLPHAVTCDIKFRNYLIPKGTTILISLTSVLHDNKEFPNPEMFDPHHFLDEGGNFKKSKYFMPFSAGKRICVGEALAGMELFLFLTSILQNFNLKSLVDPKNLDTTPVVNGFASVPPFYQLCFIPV
Procedure, shortened: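 Human CYP2C9 (10nM) with Luciferin-H at 100uM (its KM) in 25mM KPO4; compound preincubated 10 min at 37C, then NADPH regeneration for 60 min at 37C. Luciferin read by luminescence after detection reagent; normalized to 57uM sulphaphenazole as full inhibition.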

[18] = target: Cytochrome P450 2D6 (Homo sapiens) (UniProt P10635); assay: qHTS Assay for Inhibitors and Substrates of Cytochrome P450 2D6 (AID 891); further: potency means the concentration at half of the fitted maximal effect; nearly all actives have a fitted effect of over 60% in size
Chain of Cytochrome P450 2D6 (Homo sapiens) (P10635 whole entry, looked up): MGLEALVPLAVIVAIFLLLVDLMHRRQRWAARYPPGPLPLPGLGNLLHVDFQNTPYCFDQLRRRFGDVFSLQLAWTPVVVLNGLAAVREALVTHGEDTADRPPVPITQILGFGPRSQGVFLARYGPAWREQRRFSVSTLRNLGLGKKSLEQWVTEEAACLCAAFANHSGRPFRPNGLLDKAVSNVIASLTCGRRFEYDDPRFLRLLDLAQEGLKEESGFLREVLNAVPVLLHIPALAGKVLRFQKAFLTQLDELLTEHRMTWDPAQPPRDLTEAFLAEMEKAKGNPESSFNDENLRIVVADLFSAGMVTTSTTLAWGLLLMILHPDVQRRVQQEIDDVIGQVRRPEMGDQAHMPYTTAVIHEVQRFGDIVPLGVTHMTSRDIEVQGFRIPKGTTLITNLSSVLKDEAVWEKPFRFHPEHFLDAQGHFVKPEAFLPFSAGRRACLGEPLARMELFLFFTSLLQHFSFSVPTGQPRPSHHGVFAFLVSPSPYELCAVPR
Procedure, shortened: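 Luminescent read-out of luciferin formed by 5 nM human CYP2D6 demethylating 30 uM Luciferin-ME EGE (Km level) over 60 min at room temperature after NADPH regeneration addition. Data normalized to full inhibition by 1.43 uM quinidine.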

[19] = qHTS Assay for Identification of Small Molecule Antagonists for NFkB Signaling Pathway (AID 895; active means well fitted inhibition curve with a large enough effect in the signal ratio, with a control signal flat, not every such curve was filed as active; the % refers to the signal ratio; further: potency means the concentration at half of the fitted maximal effect)
Procedure, shortened: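 ME-180 NFkB-bla cells (beta-lactamase under NFkB response element), plated overnight, treated with compound then 10 pM TNF alpha (about EC50) for 5 hrs at 37 C. LiveBLAzer FRET read at 460/530 nm emission, 405 nm excitation.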

## COc1ccccc1O
[1]
  Potency: inactive
[2]
  outcome: inactive
[3]
  outcome: inactive
[4]
  outcome: inactive
[5]
  Potency: inactive
[6]
  outcome: inactive
[7]
  outcome: inactive
[8]
  outcome: inactive
[9]
  outcome: inactive
[10]
  outcome: inactive
[11]
  outcome: inactive
[12]
  Potency: inactive

## CCCCOC(=O)c1ccc(O)cc1
[1]
  Potency: inactive
[2]
  outcome: inactive
[3]
  outcome: inactive
[4]
  outcome: inactive
[5]
  Potency: inactive
[6]
  outcome: inactive
[7]
  outcome: inactive
[8]
  outcome: inactive
[9]
  outcome: inactive
[10]
  outcome: inactive
[11]
  outcome: inactive
[12]
  Potency: inactive
[13]
  Potency: 6.31 µM (active)

## NCCNCCNCCN
[1]
  Potency: inactive
[2]
  outcome: inactive
[3]
  outcome: inactive
[4]
  outcome: inactive
[5]
  Potency: inactive
[6]
  outcome: inactive
[7]
  outcome: inactive
[8]
  outcome: inactive
[9]
  outcome: inactive
[10]
  outcome: inactive
[11]
  outcome: inactive

## CC(C)NC[C@H](O)c1ccc(O)c(O)c1
[14]
  outcome: inactive

## CC1(C)[C@@H]2CC[C@@]1(C)C(=O)C2
[1]
  Potency: inactive
[2]
  outcome: inactive
[3]
  outcome: inactive
[4]
  outcome: inactive
[5]
  Potency: inactive
[6]
  outcome: inactive
[7]
  outcome: inactive
[8]
  outcome: inactive
[9]
  outcome: inactive
[10]
  outcome: inactive
[11]
  outcome: inactive
[12]
  Potency: inactive

## NCCNCCNCCNCCN
[1]
  Potency: inactive
[2]
  outcome: inactive
[3]
  outcome: inactive
[4]
  outcome: inactive
[5]
  Potency: inactive
[6]
  outcome: inactive
[7]
  outcome: inactive
[8]
  outcome: inactive
[9]
  outcome: inactive
[10]
  outcome: inactive
[11]
  outcome: inactive
[12]
  Potency: inactive

## Oc1cccc(O)c1
[1]
  Potency: inactive
[2]
  outcome: inactive
[3]
  outcome: inactive
[4]
  outcome: inactive
[5]
  Potency: inactive
[6]
  outcome: inactive
[7]
  outcome: inactive
[8]
  outcome: inactive
[9]
  outcome: inactive
[10]
  outcome: inactive
[11]
  outcome: inactive
[15]
  outcome: inactive
[16]
  outcome: inactive

## Nc1ccc(S(=O)(=O)Nc2nccs2)cc1
[1]
  Potency: inactive
[2]
  outcome: inactive
[3]
  outcome: inactive
[4]
  outcome: inactive
[5]
  Potency: inactive
[6]
  outcome: inactive
[7]
  outcome: inactive
[8]
  outcome: inactive
[9]
  outcome: inactive
[10]
  outcome: inactive
[11]
  outcome: inactive
[17]
  Potency: inactive
[12]
  Potency: inactive
[16]
  outcome: inactive

## c1ccc2c(CC3=NCCN3)cccc2c1
[12]
  Potency: inactive
[18]
  Potency: 7.94 µM (active)
[16]
  outcome: inactive

## Cc1cc(N)c2ccccc2[n+]1CCCCCCCCCC[n+]1c(C)cc(N)c2ccccc21
[14]
  outcome: inactive
[15]
  outcome: inactive
[16]
  outcome: inactive

## C=Cc1c(C)c2cc3[nH]c(cc4nc(cc5nc(cc1[nH]2)C(C)=C5CCC(=O)O)C(CCC(=O)O)=C4C)c(C)c3C=C
[14]
  outcome: inactive
[12]
  Potency: inactive
[13]
  Potency: inactive
[16]
  outcome: inactive

## Cc1cc2c(cc1S(N)(=O)=O)S(=O)(=O)CCC2
[17]
  Potency: inactive

## CN(C)CCOC(C)(c1ccccc1)c1ccccn1 (stereo not given)
[12]
  Potency: inactive
[16]
  outcome: inactive

## CNCCCC1c2ccccc2C=Cc2ccccc21
[14]
  outcome: inactive
[15]
  outcome: inactive
[18]
  Potency: 3.98 µM (active)
[19]
  Potency: 8.91 µM (active)
